Drawing on PubChem BioAssay (Tox21), this text covers Potency for 21 compounds.

Records with an inconclusive call do not appear. Entries that show only a call come without a potency. Calls of active or inactive are those of the source. Calls follow the shape of the dose curve; as a rule, active = well fitted cell-killing curve with a large enough effect in the repeat runs; inconclusive = weak or mixed curves, or effect the other way; inactive = flat fitted curve, though single readings scatter.

This assay in a line: qHTS assay to identify small molecule antagonists of the retinoid acid receptor (RAR) signaling pathway - cell viability counter screen (AID 1159551). Also: nearly all actives have a fitted effect of over 35% in size. As to conditions: C3RL4 cells viability, ATP luminescence (CellTiter-Glo), 6 h; series mostly up to 92.4 µM. In short, it runs like this:
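Retinol-stimulated (1 uM final) C3RL4 cells, compound 6 h, 37 C; readout CellTiter-Glo luminescence (ATP) after 30 min RT incubation.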
(In general: Quantitative high-throughput screening tests each substance at several concentrations.)
Consider `CCCCCCCCCCCCCCCC`, for which the Potency result was “inactive”.

For the compound `Cc1cc2c(C(C)C)c(O)c(O)c(C=O)c2c(O)c1-c1c(C)cc2c(C(C)C)c(O)c(O)c(C=O)c2c1O`, the Potency entry was “inactive”.

With `CCCCNc1c(C(=O)OCC)c(C)nc2c1cnn2CC`, the Potency entry was “inactive”.

In the case of `CC(C)(C)C1=CC(=O)C=C(C(C)(C)C)C1=O`, the Potency entry was “inactive”.

As to `C/C=C/C=N/NC(=O)c1ccncc1`, the Potency entry is “inactive”.

For `O=S(=O)(O)CCCN1CCOCC1`, the Potency result was “inactive”.

Consider `CCCC(CC)CCCCCCCN` (stereo unspecified), for which the Potency entry was “inactive”.

For `CCCCCCCOC(=O)c1ccc(O)cc1`, the Potency entry was “inactive”.

As to `CSc1c(Cl)c(Cl)c(Cl)c(Cl)c1Cl`, the Potency result was “inactive”.

As to `ClC/C=C\CCl`, the Potency entry was “inactive”.

As to `Cc1c(C)n(Cc2ccccc2)c2ccc(C(=O)OCCN(C)C)cc12`, the Potency entry was “inactive”.

With `O=C1OC(=O)c2cccc3cccc1c23`, the Potency entry was “inactive”.

Turning to `CC1=C(/C=C/C(C)=C/C=C/C(C)=C\C=O)C(C)(C)CCC1`, the Potency result is “inactive”.

For `O=C(Oc1ccccc1)c1cccc(C(=O)Oc2ccccc2)c1`, the Potency entry was “inactive”.

`Cc1cn[nH]c1`: the Potency entry was “inactive”.

`O=C(c1ccccc1)c1cc(Cl)ccc1O`: the Potency result is “inactive”.

Consider `CO[C@H]1C=CO[C@@]2(C)Oc3c(C)c(O)c4c(O)c(cc(O)c4c3C2=O)NC(=O)/C(C)=C\C=C/[C@H](C)[C@H](O)[C@@H](C)[C@@H](O)[C@@H](C)[C@H](OC(C)=O)[C@@H]1C`, for which the Potency result is “inactive”.

Turning to `COc1cc(C(=O)NS(=O)(=O)c2ccccc2C)ccc1Cc1cn(C)c2ccc(NC(=O)OC3CCCC3)cc12`, the Potency result is “inactive”.

With `NCCCCCCNCCCCCCN`, the Potency entry was “inactive”.

Turning to `Cc1ccc(CCn2c3c(c4cc(Cl)ccc42)CN(C)CC3)cn1`, the Potency entry is “inactive”.

In the case of `c1cc2c3c(c1)ccc1cccc(c13)C2`, the Potency entry is “inactive”.
